Values without a mark were called inactive. Records with an inconclusive call do not appear. Where a call stands in place of a potency, no number is given. The source made the active and inactive calls. The call rests on the fitted dose curve; in most records, active means well fitted curve in the direction sought with a large enough effect; inconclusive means small, poorly fitted or top-dose-only effect, or another doubt; inactive means no such curve, though single readings can be large; an effect the other way counts as inactive or inconclusive.
tested on: not listed separately; assay: Primary fluorescence-based thiol-reactive (MSTI) qHTS assay for identification of artifact compounds. (AID 1845221); details: MSTI thiol-reactivity probe, 1 h; series mostly up to 53.8 µM; further: nearly all actives have a fitted effect of over 65% in size; further: potency means the concentration at half of the fitted maximal effect;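 on activity change, negative = thiol reactive: thiol-reactive compounds lower the probe fluorescence signal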
How it was run: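 First, 4 uM MSTI in 2% DMSO/PBS pH 7.4 was dispensed; next, compounds were added; then plates sat 1 h at room temperature without light. Finally, emission at 598 nm was recorded.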

| Compound | Potency | activity change, negative = thiol reactive |
| --- | --- | --- |
| CC1=C(C(=O)O)/C(=C\CO[C@@H]2O[C@H](CO)[C@@H](O)[C@H](O)[C@H]2O)C(OC(=O)/C=C\c2ccc(O)cc2)C1 (some centres undefined) | 4.62 µM (active) | – |
| C=C(C)C1CCC2(C(=O)O)CCC3(C(=O)O)C(CCC4C5(C)CCC(O)C(C)(C(=O)O)C5CCC43C)C12 (centres undefined) | inactive | – |
| COc1c2c(c(CO)c3c1C(=O)OC3)OC1(C)CCC3(O)C(C)(C)OC(=O)CCC3(C)C1C2 (centres undefined) | inactive | – |
| OCCc1ccc(O[C@@H]2O[C@H](CO)[C@@H](O)[C@H](O)[C@H]2O)cc1 | inactive | – |
| C[C@@H]1CCC2C(C)(C)[C@H](O)CC[C@]2(C)[C@@]12Cc1c(O)cc3c(c1O2)CN([C@@H](CCC(=O)O)C(=O)O)C3=O (some centres undefined) | inactive | – |
| CC(=O)O[C@@H]1[C@H](O[C@@H]2O[C@@H](CO)[C@H](O)[C@H]2O)[C@@H](O[C@@H]2O[C@@H](C)[C@H](O[C@@H]3OC[C@@H](O)[C@H](O)[C@H]3O)[C@@H](O)[C@H]2O)[C@H](OC(=O)[C@]23CCC(C)(C)C[C@H]2C2=CCC4[C@@]5(C)CC[C@H](O[C@@H]6O[C@H](C(=O)O)[C@@H](O)[C@H](O)[C@H]6O[C@@H]6O[C@H](CO)[C@H](O)[C@H](O)[C@H]6O)[C@@](C)(C=O)C5CC[C@@]4(C)[C@]2(C)CC3)O[C@@H]1C (some centres undefined) | – | 321% [at 11.5 µM] |
| C[C@@H]([C@@H](O)c1ccc(O)cc1)N1CCC(O)(c2ccccc2)CC1 | inactive | – |
| CC1(C)CC2C(O)c3cocc3CC(C)(O)C2C1 (centres undefined) | inactive | – |
| Cn1c(=O)n(-c2ccc(C(C)(C)C#N)cc2)c2c3cc(C#Cc4cccnc4)ccc3ncc21 | inactive | – |
| CN1CCN(C2CCC(n3cc(-c4ccc(Oc5ccccc5)cc4)c4c(N)ncnc43)CC2)CC1 (centres undefined) | inactive | – |

tested on: Nanoluciferase (engineered Oplophorus gracilirostris luciferase); assay: Primary Nanoluciferase (NLuc) qHTS assay for identification of artifact compounds. (AID 1845222); details: NLuc-conditioned medium, Nano-Glo luminescence, 5 min; series mostly up to 54.1 µM;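 further: NLuc secreted into diluted conditioned medium of S16 cells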
How it was run: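 S16 cell supernatant NLuc, 1:55; cpds qHTS; 15 min RT dark; Nano-Glo substrate 1:100, 5 min; luminescence; Hill fit of % inhibition.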

| Compound | Potency | activity, negative = inhibition |
| --- | --- | --- |
| COc1ccccc1Oc1ccc(N(Cc2cccnc2)S(=O)(=O)CC(F)(F)F)cc1 | inactive | – |
| C=CC(C)(O)CC/C=C(\C)C(=O)OC1C(O)C(CO)OC(OC(=O)C23CCC(C)(C)CC2C2=CCC4C5(C)CCC(OC6OC(COC7OCC(OC(C)=O)C(O)C7OC7OC(COC(C)=O)C(O)C(O)C7O)C(O)C(O)C6O)C(C)(C)C5CCC4(C)C2(C)C(O)C3O)C1OC1OCC(OC2OCC(O)C(OC3OCC(O)C(O)C3O)C2O)C(O)C1O (centres undefined) | – | 2.81% [at 6.45 µM] |
| O=C(CO)[C@@H](O)[C@H](O[C@@H]1O[C@H](CO)[C@H](O)[C@H](O)[C@H]1O)[C@H](O)CO | inactive | – |
| C/C1=C\CCC(C)CCO[C@@H]2O[C@H](CO[C@@H]3OC[C@H](O)[C@H](O)[C@H]3OC1=O)[C@@H](O)[C@H](O)[C@H]2O (some centres undefined) | inactive | – |
| Cc1csc(NC(=O)c2ccc(COc3cccc(Cl)c3)o2)n1 | inactive | – |
| COC(=O)C[C@H]1C(C)(C)[C@H](OC(C)=O)C2CC3=C4CC(=O)O[C@@H](c5ccoc5)[C@]4(C)CCC3[C@@]1(C)C2=O (some centres undefined) | inactive | – |
| CC(=O)O[C@]1(C(C)=O)CC[C@H]2[C@@H]3C[C@H](C)C4=CC(=O)C=C[C@]4(C)[C@@]3(F)[C@@H](O)C[C@@]21C | inactive | – |
| CCCC1(c2ccccc2)NC(=O)N(CC(=O)N(C)Cc2c(F)cccc2Cl)C1=O (centres undefined) | inactive | – |
| C=CC(C)(O)CC[C@H]1C(=C)CCC2[C@](C)(C(=O)O)CCC[C@@]21C (some centres undefined) | inactive | – |
| C=CC(C)(O)C(O)CC1C(C)(O)C(O)C(O)C2C(C)(C)CCCC21C (centres undefined) | inactive | – |
| C[C@@H]1C[C@@H](O)[C@@]23CO[C@@H](O)[C@@H]2CCC[C@@H]3[C@@]12C[C@@H](c1ccoc1)OC2=O | inactive | – |
| OC[C@H]1O[C@@H](OC(CCCCc2ccc(O)cc2)CCc2ccc(O)cc2)[C@H](O)[C@@H](O)[C@@H]1O (some centres undefined) | inactive | – |
| Cc1cc(Nc2ncc3cc(-c4c(Cl)cccc4Cl)c(=O)n(C)c3n2)ccc1F | inactive | – |
| CC1(C(=O)O)CCCC2(C)C3=CCC4CC3(CCC12)CC4CO (centres undefined) | inactive | – |
| C[C@H](O)[C@H](O)/C=C/c1cccc(O)c1CO | inactive | – |
| CC1(C)C2CC=C(COC3OC(COC4OCC(O)(CO)C4O)C(O)C(O)C3O)C1C2 (centres undefined) | inactive | – |
| C=CC(C)(C)C12C=C(OC)C(=O)N3C(C(C)C)C(=O)NC31N(OC)c1ccccc12 (centres undefined) | inactive | – |
| [N-]=[N+]=N[C@]1(CO)O[C@@H](n2ccc(=O)[nH]c2=O)[C@@H](O)[C@@H]1O | inactive | – |
| COC(=O)C[C@H]1C(C)(C)[C@H](OC(=O)C(C)C)[C@@]2(O)C(=O)[C@]1(C)C1CC[C@]3(C)C(CC(=O)O[C@H]3c3ccoc3)[C@]13O[C@@H]32 (some centres undefined) | inactive | – |

Source: PubChem BioAssay (NCATS)
